Assay outcomes (PubChem BioAssay)
PGC1a acetyl inh = PGC1a acetylation modulation, inhibitor mode; U2OS PGC1a acetylation, AlphaScreen anti-acetyl-lysine; with virally co-expressed GCN5 acetyltransferase; inhibition, % at 15.6 µM; hit rate 0.17% among 350,000;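 active means every replicate shows inhibition of at least 40%; inconclusive means mean inhibition at least 40% but some replicate below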;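 further: 0% = neutral control wells and 100% = positive control wells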
ERAP1 HTS inh = ERAP1 (human) enzyme inhibition | recombinant ERAP1, Leu-AMC fluorescence, 60 min | inhibition, % at 10.7 µM | hit rate 0.15% among 340,000 | AID 652197;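 active means mean replicate inhibition of at least 30%, or all replicates individually reaching that 30% level; inactive means mean below 30% and not every replicate reaching it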;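 further: 0% = neutral control wells and 100% = L-leucinethiol positive control wells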
RAD52 anneal inh = RAD52 (human) annealing inhibition; P43351; recombinant RAD52 DNA annealing, FRET fluorescence; inhibition, % at 18.7 µM; hit rate 0.46% among 360,000; AID 651710;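 active means every replicate showing at least 50% inhibition; inconclusive means mean inhibition at least 50% but not in every replicate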
RAD54 branch = RAD54 (human) branch migration inhibition; Q92698; RAD54 Holliday junction branch migration, FAM/BHQ fluorescence; inhibition, % at 10.4 µM; hit rate 0.14% among 360,000; AID 602329;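 active means mean normalized replicate activity at least 40 and at least half of replicates scoring 40 or more; inconclusive means only one of the two criteria met; inactive means mean below 40 and under half of replicates reaching 40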;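 further: 0% = median of neutral control wells and 100% = median of positive control wells; inhibitors cause a drop in the FAM fluorescence signal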
Target sequence (Q92698 whole entry, looked up): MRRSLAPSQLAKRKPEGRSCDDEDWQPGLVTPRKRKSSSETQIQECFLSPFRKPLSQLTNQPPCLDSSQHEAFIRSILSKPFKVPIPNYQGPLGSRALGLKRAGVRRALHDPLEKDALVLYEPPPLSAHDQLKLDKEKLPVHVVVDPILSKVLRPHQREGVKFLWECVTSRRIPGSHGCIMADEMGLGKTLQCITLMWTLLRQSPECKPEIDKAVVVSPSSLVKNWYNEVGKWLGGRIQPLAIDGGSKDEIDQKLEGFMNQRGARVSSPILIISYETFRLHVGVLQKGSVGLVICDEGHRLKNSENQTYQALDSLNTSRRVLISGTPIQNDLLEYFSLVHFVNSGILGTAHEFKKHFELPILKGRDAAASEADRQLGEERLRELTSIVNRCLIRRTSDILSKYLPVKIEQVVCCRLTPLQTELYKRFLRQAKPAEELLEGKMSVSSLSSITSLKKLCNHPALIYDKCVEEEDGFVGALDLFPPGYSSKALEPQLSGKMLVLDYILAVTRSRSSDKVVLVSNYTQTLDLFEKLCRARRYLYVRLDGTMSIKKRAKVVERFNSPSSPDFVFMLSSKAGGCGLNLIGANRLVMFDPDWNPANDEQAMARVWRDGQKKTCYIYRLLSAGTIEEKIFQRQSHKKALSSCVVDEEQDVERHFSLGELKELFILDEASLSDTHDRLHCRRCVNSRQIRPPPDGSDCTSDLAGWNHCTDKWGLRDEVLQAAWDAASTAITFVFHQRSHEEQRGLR
AF4-AF9 inh = inhibitors of human MLL-AF4/AF9 interaction. AID 651704. P42568. inhibition, % at 10 µM. AlphaScreen, biotin-AF4 peptide binding to FLAG-AF9. hit rate 0.47% among 350,000;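 active means every replicate reaching a set inhibition limit, whatever the replicate mean, cut at about 25% in these data; inconclusive means mean inhibition reaches that limit but some replicates miss it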;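 further: 0% = plate neutral control median and 100% = total signal loss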
GSIS activator = GLuc luminescence reporter in INS-1E cells, primary screen for activators of glucose-dependent secretion of insulin; activation, % at 16.6 µM; AID 743287; INS-1E GLuc reporter insulin secretion, 2-3 h; hit rate 0.61% among 370,000;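 active means lowest replicate activation of at least 40%, so every replicate reaches that level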;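 further: 0% = median of neutral control wells and 100% = median of IBMX positive control wells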
Numbers without * were called inactive; ? = inconclusive; / = no result shown. Only some compounds are listed: those with a hit (about 1.4% of all), similar ones and a draw of the others.

SMILES	PGC1a acetyl inh	ERAP1 HTS inh	RAD52 anneal inh	RAD54 branch	AF4-AF9 inh	GSIS activator
C1CCN(CCCNC2C3CC4CC(C3)CC2C4)C1 (stereo not drawn)	6	0	-5	-6	-7	40*
COC(=O)C1=C(C)N(Cc2ccco2)C(=O)/C1=C\c1ccc([N+](=O)[O-])cc1	2	1	-67	2	5	-32
COc1ccc(NC(=O)C2CCN(S(=O)(=O)c3ccc4c(c3)CC(C)N4C(C)=O)CC2)cc1OC (stereo not drawn)	-7	-2	-6	7	2	26
CCC(=O)N1[C@@H]2Cn3c(ccc(-c4ccncc4)c3=O)[C@H]1[C@@H](C(=O)NC1Cc3ccccc3C1)[C@@H]2CO	/	10	18	3	-5	4
COc1ccc2c3c(n(C)c2c1)[C@@H](CO)N(CC1CC1)CC31CCN(C(=O)c2ccccc2)CC1	/	/	/	/	/	-10
CC(C)CCn1c(N2CCCC2)nc2c1c(=O)[nH]c(=O)n2C	/	-4	6	-5	1	46*
COc1ccc2c3c(n(C)c2c1)[C@H](CO)N(Cc1ccc(Cl)cc1)CC31CCN(CC2CC2)CC1	-20	-1	17	/	30*	-19
COc1ccc(N2CCc3c(C)nc4c(OC)cc(OC)cc4c32)c(OC)c1	-49	/	/	44	/	/
Oc1ccccc1-c1cc(C(F)(F)C(F)F)nc(-c2ccccc2)n1	5	/	/	-1	/	112*
O=C(NCC[C@@H]1CC[C@@H](NC(=O)Nc2cc(F)ccc2F)[C@H](CO)O1)Nc1ccc(F)cc1	-3	2	56*	16	22	-3
CCOC(=O)Cc1csc(NC(=O)c2cccc([N+](=O)[O-])c2)n1	-3	0	-9	0	-3	179*
O=C(CC1CC1)N1CC(=O)N2[C@@H](CO)[C@H](c3ccc(C#Cc4ccccc4)cc3)[C@@H]2C1	-4	-2	-14	/	-2	-5
O=C(Nc1ccc([N+](=O)[O-])cc1NC(=O)c1ccccc1)c1ccccc1	3	1	-9	8	5	85*
O=C(Nc1ccc(NC(=O)c2cccs2)cc1)c1cccs1	6	-3	-18	10	11	-1
COc1ccc(-c2ccc(SCC(=O)NCC3CCCO3)nn2)cc1OC (stereo not drawn)	-3	2	7	0	0	75*
COC(=O)C[C@H]1CC[C@@H]2[C@H](COC[C@@H](O)CN2C(=O)Nc2cccc(F)c2)O1	-7	-2	13	-5	0	-1
Cc1c(/C=N/Nc2nc3ccccc3[nH]2)c2ccccc2n1C	-121	-2	-12	-5	25*	/
CC(C)(C)CC(C)(C)N=C1Nc2ccccc2NC12C[C@H]1CCC(=O)N3CC[C@@H](C2)[C@@H]13 (stereo partly drawn)	2	-1	-4	-3	28*	/
CCOC(=O)c1cccc(-c2ccc(C=O)o2)c1	-7	1	-10	-1	-4	49*
C[C@@H]1CN([C@@H](C)CO)C(=O)c2cc(C3=CCCC3)cnc2O[C@H]1CN(C)Cc1cccc(F)c1	1	-1	36	1	4	-14
CC(C(=O)Nc1ccc2[nH]c(=O)[nH]c2c1)N1CCN(Cc2ccc3c(c2)OCO3)CC1 (stereo not drawn)	-3	-3	-4	3	-1	60*
COc1ccc(C#Cc2ccc3c(c2)[C@@H]2[C@@H](CCN2S(=O)(=O)c2cccc(OC)c2)[C@@H](CO)N3C)cc1	7	-2	67*	5	0	12
CSc1nc(N2CCOCC2)c2ccccc2n1	4	-1	-5	/	-6	92*
Cn1cnc([N+](=O)[O-])c1S(=O)(=O)Oc1ccccc1	-38	4	-4	7	-3	54*
O=C1C=CC(=O)N1Cc1ccccc1	4	1	0	-6	48*	/
SMILES	PGC1a acetyl inh	ERAP1 HTS inh	RAD52 anneal inh	RAD54 branch	AF4-AF9 inh	GSIS activator
COc1ccc(C[C@H]2CN3C(=NC[C@@H]3Cc3ccc(O)cc3)N2CCNC(=O)c2ccc(C)c(Br)c2)cc1	0	3	23	-3	29*	/
COc1ccc(S(=O)(=O)N(C)C[C@H]2Oc3ccc(NS(=O)(=O)c4ccc(C)cc4)cc3C(=O)N([C@@H](C)CO)C[C@H]2C)cc1	-5	-2	18	/	0	-12
CC(=Nc1ccccc1)c1sc2ccccc2c1O	-3	4	-90	-3	26*	-7
CCN=c1scc(C)n1/N=C/c1ccc(O)c(O)c1O	1	/	/	8	/	/
CCN(CC)CCCOC(=O)c1ccc(OC)cc1O	6	2	-5	/	-1	5
Cc1ccc(NCc2cccc(B(O)O)c2)cc1	1	1	-10	-6	8	43*
COc1cccc(S(=O)(=O)N2CCC3(CC2)CN[C@@H](CO)c2[nH]c4cc(OC)ccc4c23)c1	4	/	/	/	16	7
CC(=O)Nc1ccc2c(c1)CC(=O)N(C)C[C@H](C)[C@@H](CN(C)C(=O)OC(C)(C)C)O2	/	/	/	/	/	-10
COc1ccccc1CN1[C@@H]2c3cccc(=O)n3C[C@@H]2[C@@H](CO)[C@@H]1C(=O)NCCc1ccncc1	/	-6	-2	1	1	-7
C[C@H](CO)N1C[C@H](C)[C@@H](CN(C)S(=O)(=O)c2cn(C)cn2)Oc2c(NC(=O)Cc3ccccc3)cccc2C1=O	/	/	/	/	/	-14
COc1cc(O)c2c(c1)oc(=O)c1c3cc(O)c(O)cc3oc21	6	2	77*	/	4	/
O=c1cc(-c2ccncc2)oc2c1ccc1ccccc12	-8	-4	-101	-8	0	47*
Cc1nc(/N=C(\N)NC(=O)c2ccccc2)nc2ccccc12	12	3	-31	12	6	12
O=C(NCC1(O)CCCCC1)C1CCC(=O)N(Cc2ccccc2F)C1 (stereo not drawn)	/	2	-11	0	-2	54*
CCOC(=O)c1ccc(-c2ccc(C=O)o2)cc1	/	-1	-45	/	3	/
CC(C)CC#Cc1ccc2c(c1)O[C@@H](CN(C)Cc1ccc(F)cc1)[C@H](C)CN([C@H](C)CO)S2(=O)=O	-9	1	8	2	4	46*
C[C@H]1CN([C@@H](C)CO)C(=O)c2c(c3ccccc3n2C)-c2ccccc2CO[C@H]1CN(C)C(=O)CCN(C)C	-13	-1	51*	6	6	20
CC(C)c1ccc2[nH]c(O)c(N=NC(=O)c3cccc(S(=O)(=O)Nc4ccccc4Cl)c3)c2c1	/	3	-31	/	-3	-1
COC(=O)c1ccc2c(=O)[nH]c(CSc3nc(C)cs3)nc2c1	6	-5	-26	-4	-1	-20
C[C@@H]1CN([C@@H](C)CO)C(=O)c2cc(NS(=O)(=O)c3ccc(F)cc3)ccc2O[C@@H](C)CCCCO[C@H]1CN(C)Cc1ccccc1	5	1	27	5	1	-23
Cc1ccc(/C=N/N(C)S(=O)(=O)c2ccc(C)cc2)cc1	-48	2	1	3	-1	2
Cc1ccc(S(=O)(=O)c2ccc([N+](=O)[O-])cn2)cc1	-68	-4	-3	14	-6	45*
